Bioassay records as filed in PubChem.
Only some compounds are listed: those with a hit (about 4.1% of all), similar ones and a draw of the others.
CSC inhib – cancer stem cell inhibition; cancer stem cell-like cells viability, luminescence; inhibition, % at 7.5 µM; 300,000 tested, 1.1% active; AID 2717; in the data active = inhibition above about 75%; inconclusive = no clear call, values can overlap the other calls; tested in HMLE shEcad cells
Mdm2 MdmX PPI – inhibitors of human Mdm2/MdmX interaction | inhibition, % at 8 µM | SaOS-2 split-luciferase Mdm2/MdmX complementation, luminescence | O15151+Q00987 | 330,000 tested, 3% active;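 active = inhibition of at least 50% at 8 µM in the primary screen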
aSyn 5UTR inh – MLPCN primary screen, SNCA 5' untranslated region; AID 1813; 300,000 tested, 0.82% active; alpha-synuclein 5'UTR reporter, inhibitor activity; inhibition, % (tested at 7.5 µM); in the data active = inhibition above about 60%; inconclusive = no clear call, values can overlap the other calls;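 also: H4 neuroglioblastoma cells stably carrying SNCA 5'UTR luciferase fusion; 0% = DMSO wells and 100% = positive control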
Beta cell apopt – blocks beta cell apoptosis. protection from apoptosis, % (test concentration not listed). INS-1E cytokine-induced death, ATP luminescence, 48 h; percent of positive-control rescue, neutral wells zero. 300,000 tested, 0.8% active;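 active = Every replicate reaches about 75%, or at least half do and their mean reaches it too, limit read from the data; inconclusive = At least half of replicates reach the limit but their mean does not; inactive = Under half of replicates reach the limit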;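 also: 0% = cytokine-treated negative control wells and 100% = positive control rescue; higher means more ATP so stronger rescue from cytokine killing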
A1 inh – inhibitors of the anti-apoptotic protein A1, read as caspase activation; caspase activation, % (test concentration not listed); MEF A1-2A-BIM cells, Caspase-Glo 3/7 luminescence, 3 h; percent of clofoctol response, vehicle zero; 330,000 tested, 0.066% active; AID 2462;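 active = over half of replicate activation scores above 10%, or exactly half above 10 with the replicate mean above 10; inconclusive = replicate mean below 10 yet half the replicates above 10; inactive = over half of replicates below 10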
Mdm2 MdmX conf – confirmation of human Mdm2/MdmX interaction inhibitors; shares compounds with Mdm2 MdmX PPI; Mdm2-MdmX binding, luminescent assay; inhibition, % at 8 µM; 10,000 tested, 55% active; in the data active = inhibition above about 40%
Full FLuc ctr – inhibits full-length luciferase, flagging false Mdm2/MdmX hits | SaOS-2 full-length luciferase counterscreen, luminescence | 6,200 tested, 77% active | inhibition, % at 8 µM | shares compounds with Mdm2 MdmX PPI;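 active = mean inhibition at 8 µM reaching about 37%, which flags the compound as non-specific, limit read from the data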;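 also: p53-null SaOS-2 cells with luciferase driven by a doxycycline-inducible promoter; compound on cells about two nights before reading with doxycycline added after day one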
Numbers without * were called inactive; i = inactive; ? = inconclusive; . = no result shown; + = active, no number.

SMILES	CSC inhib	Mdm2 MdmX PPI	aSyn 5UTR inh	Beta cell apopt	A1 inh	Mdm2 MdmX conf	Full FLuc ctr
COc1ccc(OC)c(N/C=C/C(=O)c2ccccc2)c1	3	58*	83*	15	-7	62*	155*
O=c1[nH]c2ccccc2c2oc(CCl)nc12	4	78*	-34	-5	1	52*	54*
O=C1CCC(C(=O)Nc2cccc(Br)c2)N1 (centres undefined)	-7	7	20	-4	0	.	.
Cc1ccccc1OCc1nc2ccccc2c(=O)n1/N=C/c1c[nH]c2ccccc12	12	37	-30	7	0	.	.
Cc1nnnn1/C(=C\c1ccccc1)C(=O)OCC(=O)Nc1ccc(Cl)cc1F	-3	67*	-71	-1	0	61*	61*
Cc1ccc(C)c(CN2CCC(CNC(=O)Nc3ccc(C)c(C)c3)CC2)c1	-3	18	-14	-1	1	.	.
CN(C)C(=O)CNC(=O)CN1C(=O)NC2(CCCc3sccc32)C1=O (centres undefined)	-24	9	0	-2	0	.	.
Cc1ccc(OCCCCNC2CCCC(C)C2C)c(C)c1 (centres undefined)	54	56*	-6	27	0	38	.
COc1ccc(NC(=O)CSc2nnc3ccc(-c4cccnc4)nn23)c(OC)c1	-5	21	-2	2	0	.	.
COc1ccc(C)cc1Nc1n[n+](-c2ccccc2)c(-c2c(Cl)cccc2Cl)s1	74	95*	54	99*	1	89*	55*
Cc1cc(/C=c2/sc3nc4ccccc4n3c2=O)c(C)n1-c1ccccn1	26	69*	88*	23	-5	94*	14
Cc1noc(C)c1S(=O)(=O)N1CCCN(C(=O)/C=C/c2ccccc2F)CC1	.	-24	.	0	0	.	.
CC(C)(C)n1nc(Cc2cccc3ccccc23)c2c(N)ncnc21	39	54*	12	4	-1	23	.
CCCNC(=O)NC(=O)CSc1nc2ccccc2c(=O)n1Cc1ccncc1	-1	23	16	3	0	.	.
Cc1cc(OCC(=O)NCCCN2CCCC2=O)c2c(C)c(C)c(=O)oc2c1	-15	-7	-9	-1	0	.	.
CCc1ccc(-c2cc3c(=O)n(CC(=O)NCCCN4CCC(Cc5ccccc5)CC4)nc(C)n3n2)cc1	-19	100*	9	14	1	99*	53*
Cc1ccc(C(C)C)c(OCCNCCc2ccccc2)c1	56	51*	-10	36	0	26	.
COc1ccccc1C/C(N)=N/OC(=O)c1ccc2c(c1)OCO2	-8	78*	-10	-1	1	41*	70*
CCOC(=O)[C@@H](C)N(Cc1ccc(OC)cc1)S(=O)(=O)N(Cc1ccccc1)[C@H](C(=O)OC)C(C)C	-1	33	.	17	1	.	.
CCOc1ccc(OCC(=O)N(CCC2=CCCCC2)c2c(N)n(Cc3ccccc3)c(=O)[nH]c2=O)cc1	76*	68*	25	.	60*	56*	92*
CCN(CC)CCN(C(=O)c1ccc(S(=O)(=O)N(C)C2CCCCC2)cc1)c1nc2c(C)cccc2s1	14	24	1	12	-1	.	.
Cc1ccc2nc(-c3cc(-c4ccccc4)no3)cn2c1	-12	70*	86*	-3	-6	22	.
COc1cc2c(cc1OC)CN(C(=O)/C=C/c1ccccc1[N+](=O)[O-])CC2	-11	61*	-52	8	3	53*	86*
Cc1ccnc(NC(=O)CNC(=O)c2ccccc2Br)c1	-14	-10	-17	-3	1	.	.
CC(C(=O)Nc1cccc(C#N)c1)N(C)CCOc1ccccc1 (centres undefined)	9	-3	8	2	0	.	.
SMILES	CSC inhib	Mdm2 MdmX PPI	aSyn 5UTR inh	Beta cell apopt	A1 inh	Mdm2 MdmX conf	Full FLuc ctr
C[C@H](CO)N1C[C@H](C)[C@@H](CN(C)S(=O)(=O)c2ccc(F)cc2)Oc2ccc(NC(=O)Nc3ccc(C(F)(F)F)cc3)cc2C1=O	87*	75*	.	-1	1	16	.
COc1ccc(C(CNC(=O)c2cccc(N(C)C)c2)N2CCCC2)cc1 (centres undefined)	-5	16	-19	-2	0	.	.
O=[N+]([O-])c1ccc2nc(-c3ccccc3)cc(-c3ccccc3)c2c1	-21	8	1	0	1	.	.
O=C(Oc1c(Cl)cc(Cl)c2cccnc12)c1ccco1	+	71*	7	91*	-1	60*	36*
O=C(Nc1ccccc1)c1cc(N2CCOCC2)nc2ccccc12	-12	17	22	-1	1	.	.
Oc1cc(O)cc(-c2cc3ccc(O)cc3o2)c1	-11	-28	51	-4	0	.	.
COc1ccccc1NC(=O)CN1CCN(C(=O)C2CCCO2)CC1 (centres undefined)	-9	6	-5	0	0	.	.
CCN(CC)c1ccc(NC(=O)c2ccc3c(c2)c(C)c(C)n3C)cc1	2	61*	-33	26	0	48*	71*
Cc1[nH]c2ccccc2c(=O)c1CN1CCCCC1	-18	-6	3	2	0	.	.
COc1ccc(C(=O)Oc2cc3c4c(c2)C(C)=CC(C)(C)N4C(=O)C3=O)cc1OC	11	67*	18	9	-1	24	.
O=c1c2ccccc2[nH]c(=S)n1CCCN1CCN(c2ccccc2)CC1	24	80*	-7	0	0	43*	63*
N=c1c2c(-c3ccccc3)c(-c3ccccc3)n(Cc3ccco3)c2ncn1CCO	37	82*	-14	9	0	61*	57*
Cc1ccc(NC(=O)c2cnc(N3CCN(c4ccccn4)CC3)c3ccccc23)c(Br)c1	14	.	5	32	-1	.	.
COc1cccc(CNC(=O)c2ccc(CS(=O)(=O)Cc3ccccc3C)o2)c1	-10	7	-4	1	0	.	.
Cc1ccccc1Nc1c(-c2ccccn2)nc2ccccn12	37	65*	64*	17	0	46*	52*
C[C@H]1CCC[C@@]2(O[C@H](CCO)C[C@H](O)[C@H]2O)O1	.	-22	-34	-11	-1	.	.
CCCCCC1CCC(c2ccc(/C(N)=N/O)cc2)CC1 (centres undefined)	22	25	-10	2	0	.	.
CCN(CC)c1ccc(C=Nc2cccc(S(=O)(=O)N3CCOCC3)c2)c(O)c1	-10	17	.	-4	0	.	.
COc1ccc(C2CC(c3ccccc3F)=NN2c2ccc(S(N)(=O)=O)cc2)cc1 (centres undefined)	.	34	.	.	.	.	.
COc1ccc(Br)cc1CN1CCN(Cc2c[nH]c3ccccc23)CC1	14	69*	-18	79*	1	39	83*
O=C1CCCCc2sc(Br)c([N+](=O)[O-])c2N1	23	64*	33	-8	2	30	57*
COc1cc(/C=C/C(=O)c2ccc3c(c2)OCCO3)cc(Br)c1OCC(=O)N(C)C	.	95*	i	-13	0	79*	56*
